Data: PubChem BioAssay AID504834 (National Center for Advancing Translational Sciences (NCATS), 2011)
Screen size: about 320,000 compounds; about 22,000 (6.9%) were called active. About 27% were inconclusive and are not listed. The call rests on the fitted dose curve; in most records, active means well fitted inhibition curve with a large enough effect; inconclusive means small, poorly fitted or top-dose-only effect, or another doubt; inactive means no such curve, though single readings can be large or run the other way. Many of the other results were omitted from the sample, so actives are more common in it than they were.

Experiment: Primary qHTS for delayed death inhibitors of the malarial parasite plastid, 96 hour incubation
Conditions: P. falciparum luciferase reporter growth; series mostly up to 28.7 µM; activity change, negative = inhibition: at the top concentration
Summary of the method: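 Infected RBCs, 2% Hct / 0.05% parasitemia final; luciferase-reporter P. falciparum; cpd 96 h, 37 C, 5% CO2; luciferase detection reagent; luminescence.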
On the % scale 0 is the no-effect control and ±100 the full control effect; potency means the concentration at half of the fitted maximal effect.

| SMILES | activity change, negative = inhibition | Potency |
| --- | --- | --- |
| CC(C)(C)c1cc(C(=O)N/N=C/c2ccc([N+](=O)[O-])s2)n[nH]1 | – | 1.65 µM (active) |
| COc1ccc(-c2nc(CS(=O)(=O)CC(=O)NCc3cccc(Br)c3)c(C)o2)cc1 | 0.16% (inactive) | – |
| Cc1cc(OCC(=O)N2CCN(c3ncccn3)CC2)ccc1Cl | 35.5% (inactive) | – |
| CCN1CCN(C(=O)Cn2nc(C)n3c(cc4c(OC)cccc43)c2=O)CC1 | -29.1% (inactive) | – |
| NS(=O)(=O)c1cccc(NC(=O)CSc2nc3ccccc3n2-c2ccccc2)c1 | -21% (inactive) | – |
| COCc1c(C(=O)N/N=C\c2cccnc2)nnn1-c1nonc1N | -18.9% (inactive) | – |
| CSC1=NCCN1C(=O)Cc1cccc2ccccc12 | 0.0301% (inactive) | – |
| Cc1ccc(S(=O)(=O)NNC(=O)Nc2cccc3ccccc23)cc1 | – | 1.85 µM (active) |
| CCN(CC)CCNC(=O)c1ccc(NC(=O)c2cc(-c3ccncc3)nc3ccccc23)cc1 | – | 8.28 µM (active) |
| COc1ccc(CCNC(=O)COC(=O)C2CCCCC2)cc1 | 37.9% (inactive) | – |
| CCOC(=O)C1=C(C)NC(SC)=NC1c1ccccc1 (configuration not stated) | -21.1% (inactive) | – |
| Cc1ccc2cccc(OCCCOc3ccccc3CO)c2n1 | 42.1% (inactive) | – |
| c1ccc(CCNC2CCCCCC2)cc1 | 38.6% (inactive) | – |
| O=C(COc1coc(CN2CCN(c3ccccc3)CC2)cc1=O)Nc1ccccc1F | 2.2% (inactive) | – |
| CCc1ccc(NC(=O)Cn2ncn3c(cc4ccccc43)c2=O)cc1 | – | 1.47 µM (active) |
| CCN(CC)C(=O)N1CCN(C(=O)c2ccc(C)cn2)CC1 | – | 11.7 µM (active) |
| CCC(C)[C@H]1COCCS(=O)(=O)N1Cc1ccc(C)cc1 (some centres not stated) | 84.1% (inactive) | – |
| Cc1cccc(N(C(=O)c2sc(C)nc2C)C(C(=O)NCC2CCCO2)c2ccccc2)c1 (configuration not stated) | -28.1% (inactive) | – |
| Cc1ccc(NC(=O)Cn2nnc(C(=O)NCc3ccco3)c2N)c(C)c1 | -25.7% (inactive) | – |
| O=C1CCCN1CCCNc1ncnc2c1[nH]c1ccccc12 | 13.3% (inactive) | – |
| Cc1ccc(S(=O)(=O)CC(=O)NC(C)c2ccccc2)cc1 (configuration not stated) | -14% (inactive) | – |
| CCC(C(=O)NCc1cccnc1)n1nc(C)c2sc3ccccc3c2c1=O (configuration not stated) | 54.4% (inactive) | – |
| CC(CCn1cccn1)NC(=O)CCc1nnc(CCc2ccccc2)o1 (configuration not stated) | 22% (inactive) | – |
| CCO[C@H]1OC(C(=O)N2CCCCCCC2)=C[C@@H](c2ccc(C(F)(F)F)cc2)[C@@H]1CCCO | – | 3.29 µM (active) |
| COc1ccccc1N1CCN(C(=O)c2c(-c3c(Cl)cccc3Cl)noc2C)CC1 | 7.48% (inactive) | – |
| CCOc1ccc(C(CC(=O)O)NC(=O)Cc2ccccc2)cc1OC (configuration not stated) | 31.4% (inactive) | – |

| SMILES | activity change, negative = inhibition | Potency |
| --- | --- | --- |
| COC(=O)C1=C(c2ccc(C(C)=O)cc2)C[C@@H]2CC[C@H]1N2C(=O)NCCNC(C)=O | 36% (inactive) | – |
| O=CN1CCN(C(=O)c2ccc(Br)o2)CC1 | -8.76% (inactive) | – |
| Cc1ccc(NC(=O)C2CCCN2S(=O)(=O)c2cccc3cccnc23)c(C)c1 (configuration not stated) | -6.33% (inactive) | – |
| CC(Oc1ccc(F)cc1)C(=O)N1CCN(c2ncccn2)CC1 (configuration not stated) | 7.12% (inactive) | – |
| CCOC(=O)c1cccnc1NC(=O)c1ccncc1 | 18.8% (inactive) | – |
| Cn1nc(-c2ccccc2)c(CO)c1Sc1ccccc1 | 1.86% (inactive) | – |
| COc1ccc(Cl)cc1NC(=O)NCC1CCN(Cc2ccccc2F)CC1 | 12.4% (inactive) | – |
| CNC(=O)CN1C(=O)NC(c2ccccc2)(c2ccccc2)C1=O | 36.1% (inactive) | – |
| O=C(NCCCN1CCOCC1)c1ccc2c(c1)N(Cc1cccc(F)c1)C(=O)c1ccccc1S2 | 16.5% (inactive) | – |
| O=C(Nc1ccc(O)cc1)c1ccccc1O | 28.8% (inactive) | – |
| Cc1nc2c(-c3ccc(F)cc3)c(C)nn2c(C)c1CCC(=O)N1CCN(c2ccccn2)CC1 | – | 7.38 µM (active) |
| COc1ccc(CCc2nnc(CCC(=O)NCc3cnn(-c4ccccc4C)c3)o2)cc1 | – | 9.28 µM (active) |
| Cc1ccc(C)c(OCCC(=O)OCC(=O)c2ccc3c(c2)NC(=O)CO3)c1 | 21.2% (inactive) | – |
| Cc1ccc2c(=O)cc(C(=O)NCCc3ccc(S(N)(=O)=O)cc3)oc2c1C | 22.4% (inactive) | – |
| O=C1c2ccccc2C(O)N1Cc1ccccc1Cl (configuration not stated) | 59.3% (inactive) | – |
| Cc1onc(-c2c(Cl)cccc2Cl)c1C(=O)NNC(=O)c1c(-c2c(Cl)cccc2Cl)noc1C | – | 8.28 µM (active) |
| COc1ccc(-n2cnnc2SCC(=O)Nc2cccc(S(N)(=O)=O)c2)cc1 | -2.69% (inactive) | – |
| Cc1ccc2[nH]c(=O)c(CN(CC3COCCO3)C(=O)Nc3ccccc3C)cc2c1 (configuration not stated) | – | 0.465 µM (active) |
| O=C(CSc1nc2ccccc2c(=O)n1-c1ccc(F)cc1)NC1CC1 | -26.1% (inactive) | – |
| Cc1nc(N2CCOCC2)c2c(C)c(C(=O)Nc3ccc(C(F)(F)F)cc3)sc2n1 | -2.97% (inactive) | – |
| O=S(=O)(NCCNS(=O)(=O)c1ccccc1)c1ccccc1 | 50.1% (inactive) | – |
| Cc1nc2ccc(S(=O)(=O)NC(C(=O)N3CCCCCC3)C(C)C)cc2s1 (configuration not stated) | -2.11% (inactive) | – |
| COc1ccc(Nc2nnc(C)c3ccccc23)cc1 | 2.93% (inactive) | – |
| CCn1c(SCC(=O)NC2CC2)nnc1-c1ccccc1OC | -14.8% (inactive) | – |
| O=C(Cc1ccccc1)N1CCN(C2CCCCCC2)CC1 | 203% (inactive) | – |
| CS(=O)(=O)NCc1ccc(C(=O)NCc2ccccc2)cc1 | 1.67% (inactive) | – |

| SMILES | activity change, negative = inhibition | Potency |
| --- | --- | --- |
| CN(CCOc1ccc(Br)cc1)CC(=O)Nc1cccc(S(=O)(=O)NC2=NCCC2)c1 | -7.64% (inactive) | – |
| CCc1nc(SCC(=O)NNC(=O)c2ccc(C)cc2)c2ccccc2n1 | 16.4% (inactive) | – |
| Cc1ccc(C(=O)NCCN2CCOCC2)cc1C | – | 7.38 µM (active) |
| COc1ccc(-c2n[nH]c(C)c2-c2ccccc2OC)c(O)c1 | – | 11.7 µM (active) |
| C=CCOc1ccc(/C=C2/C(=O)ON=C2C)cc1OCC | 2.1% (inactive) | – |
| COC(=O)c1cc(C(=O)NC(C)C2CC3CCC2C3)cc([N+](=O)[O-])c1 (configuration not stated) | 0% (inactive) | – |
| Cc1c(C)c(C)c(S(=O)(=O)NCCc2ccccn2)c(C)c1C | 4.22% (inactive) | – |
| Clc1ccc(Nc2ncnc3c2nnn3Cc2ccccc2)cc1 | -4.29% (inactive) | – |
| CCOc1ccc(C2C(C#N)=C(N)N(N(C)C)C3=C2C(=O)CCC3)cc1 (configuration not stated) | 59% (inactive) | – |
| O=C(CNc1ccccc1N1CCCC1=O)Nc1cc(Cl)ccc1-n1cncn1 | 41.9% (inactive) | – |
| O=C(CN1C(=O)COc2ccccc21)Nc1ccc(F)cc1 | – | 1.47 µM (active) |
| COc1cccc(CC(=O)Nc2ccc(-c3csc(C)n3)cc2)c1 | -16.2% (inactive) | – |
| CCOc1cc(/C=N/NC(=O)OC)ccc1OCCSc1ccc(Cl)cc1 | – | 10.4 µM (active) |
| CCOC(=O)c1[nH]c2ccc(OC)cc2c1NC(=O)N1CCOCC1 | – | 14.7 µM (active) |
| CCCCCCCCCCCCN1C(=O)CSC1c1cccnc1 (configuration not stated) | – | 1.65 µM (active) |
| Cc1ccc(N(C)C(=O)Oc2cccc3ccc(C)nc23)cc1 | – | 0.104 µM (active) |
| COCCN(C(=O)CC1CCCCC1)c1c(N)n(CC(C)C)c(=O)[nH]c1=O | -19.9% (inactive) | – |
| O=C(Nc1ccccc1[N+](=O)[O-])C1C(c2ccccc2)=C1c1ccccc1 | – | 13.1 µM (active) |
| CC(OC(=O)/C=C/c1ccccc1)C(=O)Nc1ccc(C(N)=O)cc1 (configuration not stated) | -9.65% (inactive) | – |
| O=C(O)c1cc(S(=O)(=O)Nc2ccc3cn[nH]c3c2)ccc1Br | 12.5% (inactive) | – |
| NNC(=O)CNC(c1ccccc1)c1cc(Cl)ccc1NC(=O)c1ccccc1 (configuration not stated) | 244% (inactive) | – |
| COc1ccc(-n2c(C)cc(C(=O)CN3C(=O)NC4(CCc5ccccc54)C3=O)c2C)cc1 (configuration not stated) | – | 1.17 µM (active) |
| O=C(NC1CCCCC1)C1CCC(CNS(=O)(=O)c2ccccc2)CC1 (configuration not stated) | 17% (inactive) | – |
| Cc1nc2c(C(=O)NCc3ccc4c(c3)OCO4)c[nH]n2c(=O)c1Cc1ccccc1F | 69.3% (inactive) | – |
| COc1cc2c(cc1NC(=O)COC(=O)/C=C/c1ccccc1)oc1ccccc12 | 49.8% (inactive) | – |
| O=C(CN1CCCCCC1)Nc1ccc(Br)cc1Br | 55.1% (inactive) | – |

| SMILES | activity change, negative = inhibition | Potency |
| --- | --- | --- |
| O=C(CN1CCC(NC(=O)C2CC2)CC1)Nc1ccccc1[N+](=O)[O-] | – | 0.738 µM (active) |
| COc1cc(C(=O)NCc2nnc(SCC(=O)c3ccc(Cl)cc3)o2)cc(OC)c1OC | 8.44% (inactive) | – |
| CCOC(=O)c1sc(=NC(=O)c2ccc(Br)cc2)n(C)c1C | 65.4% (inactive) | – |
| CCCC(=O)N1CCC(CCC(=O)NC2CC2)CC1 | 18.1% (inactive) | – |
| COc1ccc(C(=O)Nc2c(N)nc(SCC(=O)Nc3ccc(C(C)=O)cc3)[nH]c2=O)cc1 | -14.7% (inactive) | – |
| Cc1ccccc1CCN(CC(=O)NC1CCCCC1)C(=O)c1csnn1 | – | 11.7 µM (active) |
| CCc1cc(=O)oc2c(C)c(OCC(=O)NCCN3CCOCC3)ccc12 | 12% (inactive) | – |
| Nc1c(C(=O)NCc2ccccc2)nnn1Cc1cccc(Cl)c1 | -16.3% (inactive) | – |
| CCCc1cc(=O)oc2c(C)c(OCC(=O)NCc3ccccn3)ccc12 | 14% (inactive) | – |
| COc1ccc(C(=O)N2CCN(c3ncccn3)CC2)cc1S(=O)(=O)N1CCOCC1 | 29.3% (inactive) | – |
| CCC(=O)Nc1ccc(C(=O)Nc2cccc(OC)c2)cc1 | 25.3% (inactive) | – |
| CCN(CCNC(=O)C1=C(C)C(=O)OC12CCC(C)CC2)c1ccccc1 (configuration not stated) | -21% (inactive) | – |
| O=C(NC1CCCCCCC1)c1cccs1 | 23.4% (inactive) | – |
| O=C(NNC(=O)c1cnccc1C(F)(F)F)c1ccc(Cl)cc1 | 41.6% (inactive) | – |
| CC(=O)NC(CC(=O)O)c1ccc(F)cc1 (configuration not stated) | 137% (inactive) | – |
| CCN1CCN(C(=O)C2CCCN(S(=O)(=O)c3ccc(OC)c(OC)c3)C2)CC1 (configuration not stated) | -7.76% (inactive) | – |
| CN(Cc1cccc2ncccc12)C(=O)CC1C(=O)NCCN1Cc1ccc(F)cc1 (configuration not stated) | – | 13.1 µM (active) |
| CC1(OC(=O)CCc2ccccc2)C(=O)C=C2C=C(c3ccc(C#N)cc3)N(CCc3ccccn3)C=C2C1=O (configuration not stated) | – | 13.1 µM (active) |
| O=C(Nc1ccnn1C1CCN(Cc2cccc(OCCO)c2)CC1)C1CCCC1 | -2.73% (inactive) | – |
| CCOC(=O)CNc1nc2ccccc2n2c(C)nnc12 | -0.978% (inactive) | – |
| O=C(CSc1nc2ccccc2o1)N/N=C/c1ccccc1C(=O)O | 195% (inactive) | – |
| COc1ccc2c(c1)N(C)/C(=C1/SC(=S)N(NC(C)=O)C1=O)S2 | 0% (inactive) | – |
| NC(=O)C1CCN(C(=O)c2ccc3c(=O)n(Cc4cccc(Br)c4)c(=S)[nH]c3c2)CC1 | 18.4% (inactive) | – |
| O=C(c1cc(-c2ccc(Cl)cc2)on1)N1CCN(c2ccccc2)CC1 | 66.5% (inactive) | – |
